Laboratory results from PubChem BioAssay (NCATS).
“And” between values parts separate entries of the source, which are not always exact repeats. Equal entries are not always repeated. Inconclusive results are not listed. The source made the active and inactive calls. Unless noted, calls follow the shape of the dose curve; as a rule, active = well fitted curve in the direction sought with a large enough effect; inconclusive = small, poorly fitted or top-dose-only effect, or another doubt; inactive = no such curve, though single readings can be large; an effect the other way counts as inactive or inconclusive.

Legend:
[1] = target: Mitogen-activated protein kinase 10 (Mus musculus) (UniProt Q61831); test: JNK3 AlphaScreen Assay (AID 530; active = well fitted curve in either direction with a large enough effect, not every such curve was filed as active;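 also: kinase came from lysate of stimulated human HepG2 cells; signal reports phosphorylation of biotinylated GST-cJun 1-79 at Ser73 with 10 µM ATP; % is scaled to controls: 0 for no effect and ±100 for the full control effect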)
Procedure, shortened: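 Inhibitors reduce antibody binding to phosphorylated biotin-cJun, lowering AlphaScreen luminescence. Lysates from HepG2 cells pre-activated by IL-1beta plus TNF-alpha supplied JNK3; compounds were titrated.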

[2] = Cell Viability - Mesenchymal (AID 546);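 also: cells exposed to compound for 40 hours before reading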
Procedure, shortened: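 Normal human renal glomerulus-derived kidney mesenchymal cells, 1000 per well in complete medium, were treated with compounds for 40 hr at 37 °C. Viability was read as intracellular ATP by CellTiter-Glo luminescence; AC50 values came from Hill-equation fits of qHTS concentration-response data.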

[3] = Cellular Toxicity (caspase-3) HepG2 (AID 654);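 also: cells exposed to compound for 16 hours before reading; 0% = DMSO alone and 100% = caspase signal from 100 µM tamoxifen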
Procedure, shortened: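 HepG2 cells (1500/well) were treated 16 h at 37 °C in complete medium, then caspase 3/7 activity was read by Caspase-Glo luminescence. Data were normalized to DMSO and 100 uM tamoxifen; AC50 came from Hill-equation fits of qHTS concentration-response.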

[4] = Cellular Toxicity (caspase-3) SHSY5Y (AID 657)
Procedure, shortened: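 SH-SY5Y human neuroblastoma cells, 1500/well, exposed to compound for 16 hours at 37 °C in complete medium. Caspase-3/7 activity read by Caspase-Glo luminescence after 1 hr at room temperature, normalized to DMSO and 10 uM staurosporine; AC50 from Hill fit.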

[5] = Cellular Toxicity (caspase-3) SK-N-SH (AID 661);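 also: 0% = DMSO basal and 100% = 10 µM staurosporine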
Procedure, shortened: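 Human SK-N-SH neuroblastoma cells, 1500/well, were exposed to compounds for 16 hours at 37 °C. Caspase-Glo 3/7 luminescence was normalized to DMSO (basal) and 10 uM staurosporine (100%), and AC50 came from a Hill fit.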

[6] = Cellular Toxicity (caspase-3) Hek293 (AID 664); details: HEK293 caspase-3 activation, DMSO = 0%, 100 µM tamoxifen = 100%; at 92.2 µM (top of the series);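 also: cells exposed to compound for 16 h at 37 °C before readout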
Procedure, shortened: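 HEK293 cells in complete medium treated 16 h at 37 °C, then Caspase-Glo 3/7 luminescence read after 20 min at room temperature. Normalized to DMSO and 100 uM tamoxifen; AC50 from Hill fit of concentration-response.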

[7] = Cellular Toxicity (caspase-3) NIH 3T3 (AID 666);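 also: caspase signal read after 16 h compound exposure; 0% = DMSO basal and 100% = 100 µM tamoxifen stimulation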
Procedure, shortened: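 Mouse NIH 3T3 fibroblasts (1000/well) treated 16 h at 37 C; caspase-3/7 activity measured by Caspase-Glo 3/7 luminescence after 20 min. Normalized to DMSO and 100 uM tamoxifen; AC50 from Hill fits.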

[8] = MultiTox-Fluor Cytotoxicity Assay - LYMP1-001 - Dead Cells (AID 946)
Procedure, shortened: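 Cytotoxicity as increased dead-cell protease fluorescence (bis-AAF-R110, 485/520 nm), read 60 min after MultiTox-Fluor reagent. Human lymphoblastoid line exposed 16 h; Hill-fitted AC50, with DMSO as 0% and 15 uM tetraoctylammonium bromide as 100%.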

[9] = Cell Viability - LYMP2-009 (AID 968);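 also: 0% = DMSO alone and the full-kill end = tetraoctylammonium bromide at 92 µM; nearly all actives have a fitted effect of over 55% in size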
[10] = Cell Viability - LYMP2-019 (AID 973);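 also: 0% = DMSO alone and full effect = 92 µM tetraoctylammonium bromide; nearly all actives have a fitted effect of over 55% in size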
Procedure, shortened: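 Human lymphoblastoid LYMP2-019 cells (2500/well) preincubated 5 h at 37 C, then treated 24 h at 37 C in complete medium. Viability by CellTiter-Glo ATP luminescence after 30 min at room temperature; AC50 from Hill fits.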

[11] = Cell Viability - LYMP2-023 (AID 975);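 also: cellular ATP measured by luciferase luminescence as viability proxy; cells exposed to compound for 24 hours at 37 °C; plate controls were DMSO only for no effect and 92 µM tetraoctylammonium bromide control for full effect; nearly all actives have a fitted effect of over 55% in size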
Procedure, shortened: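 LYMP2-023 human lymphoblastoid cells, 2500/well, preincubated 5 hr at 37 C, then compound-treated 24 hr at 37 C in complete medium. CellTiter-Glo luminescence (ATP) after 30 min at room temperature; AC50 from Hill-equation fits; tetraoctylammonium bromide positive control.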

[12] = Cell Viability - LYMP2-002 (AID 977);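 also: plate controls were DMSO only for no effect and 92 µM tetraoctylammonium bromide for full effect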
Procedure, shortened: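 Luminescent ATP readout (CellTiter-Glo, 30 min room temperature) after 24 h compound exposure at 37 C of a human lymphoblastoid line, 2500 cells/well. AC50 values derived by standard Hill fitting of qHTS concentration-response data.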

[13] = Cell Viability - LYMP2-008 (AID 980); also: % is scaled to controls: 0 for no effect and ±100 for the full control effect; nearly all actives have a fitted effect of over 60% in size
Procedure, shortened: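 LYMP2-008 lymphoblastoid cells (2500/well) plated 5 h, then treated 24 h at 37 C in complete medium. Viability read as intracellular ATP by CellTiter-Glo luminescence after 30 min at room temperature; AC50 from Hill fits.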

[14] = Cell Viability - LYMP2-024 (AID 988);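 also: plate controls were DMSO only for no effect and 92 µM tetraoctylammonium bromide for full effect; nearly all actives have a fitted effect of over 60% in size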
Procedure, shortened: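 Human lymphoblastoid LYMP2-024 cells (2500/well) rested 5 hr, then treated with compound for 24 hr at 37 C in complete medium. Viability was measured as intracellular ATP by CellTiter-Glo luminescence. AC50 values came from Hill-equation fits.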

[15] = qHTS assay for small molecule activators of the p53 signaling pathway (AID 651743; active = well fitted activation curve with a large enough effect in the signal ratio, not every such curve was filed as active; the % refers to the signal ratio; also: % of control where 0% means no effect); details: HCT-116 p53RE-bla, beta-lactamase FRET ratio, 16 h; activation: stronger effect = higher value
Procedure, shortened: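 Cell-based beta-lactamase reporter (p53 response elements, HCT-116 background). After a 5-hour preincubation, cells received compound for 16 hours at 37 C; substrate development ran 2 hours at room temperature.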

[16] = target: Tumor necrosis factor (Homo sapiens) (UniProt P01375); test: qHTS assay to identify small molecules that stimulate Tumor Necrosis Factor-alpha (TNF-alpha) secretion (AID 651757; active = well fitted curve in the direction sought with a large enough effect in the signal ratio; the % refers to the signal ratio; also: 0% is about no effect)
Procedure, shortened: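 THP-1 cells (3000/well) exposed to compounds 17 hrs at 37 C. Secreted TNF-alpha detected by HTRF with cryptate- and XL665-labeled anti-TNF-alpha antibodies after 3 hr at room temperature.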

[17] = qHTS assay for small molecule agonists of the antioxidant response element (ARE) signaling pathway measured by Nrf2-dependant transcriptional activity (AID 720636; active = well fitted curve in the direction sought with a large enough effect in the repeat runs; an effect the other way counts as inactive or inconclusive;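 also: HepG2 cells with an ARE-driven luciferase reporter; % of control where 0% means no effect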)
Procedure, shortened: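 Attachment 6 hr at 37 C, then compound versus DMSO vehicle for 16 hr in ARE-luc HepG2 cells (1% dialyzed FBS); luminescence recorded 30 min after ONE-Glo addition at room temperature.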

[18] = qHTS assay for small molecule antagonists of the retinoid-related orphan receptor gamma (ROR-gamma) signaling pathway - cell viability counter screen (AID 720652; active = well fitted curve in the direction sought with a large enough effect in the repeat runs; an effect the other way counts as inactive or inconclusive;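 also: CHO reporter cells with doxycycline-induced ROR-gamma expression; compound exposure lasted 16 hr before ATP read; % is scaled to controls: 0 for no effect and ±100 for the full control effect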)
Procedure, shortened: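 CHO cells carrying TET-inducible ROR and RORE-luciferase reporter, plated 5 hr, then dosed with compound plus doxycycline. After 16 hr at 37 C, viability read as intracellular ATP by CellTiter-Glo luminescence.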

[19] = qHTS assay for cell viability of the p53RE-bla HCT-116 cell line (AID 743292); also: % is scaled to controls: 0 for no effect and ±100 for the full control effect; nearly all actives have a fitted effect of over 55% in size
Procedure, shortened: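 Compound-exposed HCT-116 (p53RE-bla) cells, 4,000 per well, were kept 16 h at 37 C following a 5 h preincubation. Cell number was estimated from total ATP by CellTiter-Glo luminescence read after 30 min at room temperature.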

[20] = Cellular Toxicity (caspase-3) Jurkat (AID 655); details: Jurkat caspase-3 activation, luminescence; caspase-3 activation: at 92.2 µM (top of the series), DMSO = 0%, tamoxifen = 100%;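 also: cells exposed to compound for 16 h at 37 °C before reading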
Procedure, shortened: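 Jurkat cells (5000/well) in complete medium exposed 16 h at 37 C; caspase-3/7 activity read by Caspase-Glo luminescence after 20 min at room temperature. Normalized to DMSO and 100 uM tamoxifen; AC50 from Hill fits.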

Tumor necrosis factor (Homo sapiens), sequence (P01375 whole entry, looked up): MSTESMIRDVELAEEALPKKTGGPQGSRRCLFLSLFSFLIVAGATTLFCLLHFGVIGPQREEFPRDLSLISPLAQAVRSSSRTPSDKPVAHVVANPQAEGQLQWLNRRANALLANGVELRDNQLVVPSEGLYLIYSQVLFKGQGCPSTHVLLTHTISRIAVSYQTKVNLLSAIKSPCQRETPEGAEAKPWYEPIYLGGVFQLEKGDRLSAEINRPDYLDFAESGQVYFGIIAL

CCC[N+](=O)[O-]
inactive: Potency [1] | Potency [2] | outcome [3] | outcome [4] | Potency [5] | caspase-3 activation [6] 0.185% | Potency [7] | outcome [8] | Potency [9] | Potency [10] | Potency [11] | Potency [12] | Potency [13] | Potency [14] | activation [15] -0.809% | outcome [16] | Potency [17] | Potency [18] | Potency [19]

S=C1NCCN1
inactive: Potency [1] | caspase-3 activation [20] 0.9% | Potency [5] | caspase-3 activation [6] -0.864% | Potency [7] | outcome [8] | Potency [9] | Potency [10] | Potency [11] | Potency [12] | Potency [13] | Potency [14] | activation [15] -4.05% and -5.02% | outcome [16] | Potency [17] | Potency [18] | Potency [19]

Clc1ccc(Cl)c(Cl)c1
inactive: Potency [1] | Potency [2] | outcome [3] | caspase-3 activation [20] -0.724% | Potency [5] | caspase-3 activation [6] 0.169% | Potency [7] | outcome [8] | Potency [9] | Potency [10] | Potency [11] | Potency [13] | activation [15] -3.13% and -3.99% | outcome [16] | Potency [18] | Potency [19]

CC1CC(=O)O1 (centres undefined)
inactive: Potency [1] | outcome [3] | caspase-3 activation [20] -1.79% | outcome [4] | Potency [5] | caspase-3 activation [6] -0.671% | Potency [7] | outcome [8] | Potency [9] | Potency [10] | Potency [11] | Potency [12] | Potency [13] | Potency [14] | outcome [16] | Potency [17] | Potency [19]

CCCCOC(C)=O
inactive: Potency [1] | Potency [2] | outcome [3] | caspase-3 activation [20] 1.84% | outcome [4] | Potency [5] | Potency [7] | outcome [8] | Potency [9] | Potency [10] | Potency [11] | Potency [12] | Potency [13] | Potency [14] | activation [15] -4.75% | outcome [16] | Potency [17]

Cc1ccc(N)cc1Cl
inactive: Potency [1] | outcome [3] | caspase-3 activation [20] 1.16% | outcome [4] | Potency [5] | outcome [8] | Potency [12] | Potency [13] | outcome [16] | Potency [19]

O=[N+]([O-])c1cccc2c([N+](=O)[O-])cccc12
inactive: Potency [1] | Potency [2] | outcome [3] | caspase-3 activation [20] 0.295% | outcome [4] | caspase-3 activation [6] -0.427% | Potency [7] | outcome [8] | Potency [9] | Potency [10] | Potency [11] | Potency [12] | Potency [13] | outcome [16] | Potency [18] | Potency [19]

O=C(O)CCl
inactive: Potency [1] | outcome [3] | caspase-3 activation [20] -0.292% | outcome [4] | Potency [5] | caspase-3 activation [6] -1.43% | Potency [7] | Potency [9] | Potency [10] | Potency [11] | Potency [12] | Potency [13] | Potency [14] | outcome [16] | Potency [17] | Potency [19]

[N-]=[N+]=[N-]
inactive: Potency [1] | Potency [2] | outcome [3] | caspase-3 activation [20] 1.16% | outcome [4] | Potency [5] | caspase-3 activation [6] -2.5% | Potency [7] | outcome [8] | Potency [9] | Potency [11] | Potency [12] | Potency [13] | activation [15] -1.87% | outcome [16] | Potency [17] | Potency [18]

COC(=O)c1ccccc1N
inactive: Potency [1] | Potency [2] | outcome [3] | caspase-3 activation [20] 1.63% | caspase-3 activation [6] -1.69% | Potency [7] | outcome [8] | Potency [9] | Potency [10] | Potency [11] | Potency [12] | Potency [13] | Potency [14] | activation [15] -1.42% | outcome [16] | Potency [18] | Potency [19]

O=[N+]([O-])c1cccc(O)c1
inactive: Potency [1] | Potency [2] | caspase-3 activation [20] 1.08% | outcome [4] | Potency [5] | Potency [7] | outcome [8] | Potency [9] | Potency [10] | Potency [11] | Potency [12] | Potency [13] | activation [15] -2.9% | outcome [16] | Potency [17] | Potency [19]

CC(=O)[O-].CC(=O)[O-].CC(=O)[O-].[Cr+3]
inactive: Potency [1] | Potency [2] | outcome [3] | caspase-3 activation [20] 0.251% | outcome [4] | Potency [5] | caspase-3 activation [6] 1.42% | Potency [7] | outcome [8] | Potency [9] | Potency [10] | Potency [11] | Potency [12] | Potency [13] | Potency [14] | outcome [16] | Potency [17] | Potency [18] | Potency [19]

CCCN(CCC)c1c([N+](=O)[O-])cc(C(F)(F)F)cc1[N+](=O)[O-]
inactive: Potency [2] | outcome [3] | outcome [4] | Potency [5] | caspase-3 activation [6] 3.06% | Potency [7] | outcome [8] | Potency [9] | Potency [11] | Potency [12] | Potency [13] | Potency [14] | outcome [16] | Potency [17] | Potency [18] | Potency [19]

NC1CCC(CC2CCC(N)CC2)CC1 (centres undefined)
inactive: Potency [1] | Potency [2] | outcome [3] | outcome [4] | Potency [5] | caspase-3 activation [6] -0.935% | Potency [7] | outcome [8] | Potency [9] | Potency [10] | Potency [11] | Potency [12] | Potency [13] | Potency [14] | activation [15] -3.72% and -4.21% | Potency [17] | Potency [18] | Potency [19]

CNC(=O)O/N=C/C(C)(C)S(C)=O (centres undefined)
inactive: Potency [1] | Potency [2] | outcome [3] | caspase-3 activation [20] 0.627% | outcome [4] | caspase-3 activation [6] -2.67% | outcome [8] | Potency [9] | Potency [10] | Potency [11] | Potency [12] | Potency [13] | Potency [14] | activation [15] -0.482% and 5.01% | outcome [16] | Potency [17] | Potency [18]

CC(C)(C)C(O)(CCc1ccc(Cl)cc1)Cn1cncn1 (centres undefined)
inactive: Potency [1] | outcome [3] | caspase-3 activation [20] 2.58% | Potency [5] | caspase-3 activation [6] 3.2% | Potency [7] | outcome [8] | Potency [9] | Potency [10] | Potency [12] | Potency [13] | Potency [14] | activation [15] -3.53% and -2.93% | Potency [17] | Potency [18] | Potency [19]
